RORgamma inh: ROR gamma (mouse) transcription inhibition. AID 2551. Drosophila S2 Gal4-RORgamma UAS-luciferase reporter, 20 h. Potency, µM (top dose mostly 53.6 µM), usual class: inhibitors. 310,000 compounds, 5.4% hits; further: nearly all actives have a fitted effect of over 60% in size
Target sequence (P51450 whole entry, looked up, the tested form may be a part): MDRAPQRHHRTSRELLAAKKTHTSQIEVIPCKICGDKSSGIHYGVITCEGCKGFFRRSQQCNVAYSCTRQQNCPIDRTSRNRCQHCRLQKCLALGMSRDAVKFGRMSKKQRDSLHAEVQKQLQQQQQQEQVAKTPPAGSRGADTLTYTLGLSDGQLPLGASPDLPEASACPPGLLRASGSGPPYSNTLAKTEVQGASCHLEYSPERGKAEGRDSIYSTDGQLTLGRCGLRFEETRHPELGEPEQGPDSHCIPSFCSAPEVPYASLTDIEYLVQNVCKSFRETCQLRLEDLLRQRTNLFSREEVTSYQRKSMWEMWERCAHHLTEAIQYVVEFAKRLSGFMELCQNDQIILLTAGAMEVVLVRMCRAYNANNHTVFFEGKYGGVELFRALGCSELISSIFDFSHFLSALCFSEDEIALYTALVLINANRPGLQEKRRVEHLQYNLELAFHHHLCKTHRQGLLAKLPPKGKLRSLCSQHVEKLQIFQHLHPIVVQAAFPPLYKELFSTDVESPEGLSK
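A Gal4/UAS one-hybrid system in insect cells: metallothionein-promoter Gal4–ROR gamma fusion plus Photinus luciferase reporter. Copper sulfate 700 uM final, 20 hr ambient incubation, luminescent detection after 10 min with reagent.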
ELG1 DNA repair: inhibitors of ELG1-dependent DNA repair in HEK293T cells; 330,000 compounds, 2.3% hits; Potency, µM (series often up to 46.1 µM), most hits filed as inhibitors; HEK293T ELG1-luciferase reporter, luminescence, 16 h; DNA damage induced by 5-fluorouridine; further: nearly all actives have a fitted effect of over 55% in size
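In this reporter screen, reduction of luminescence relative to DMSO vehicle indicated activity. Compounds and 5-fluorouridine were added together to 2,000 cells per well, incubated for 16 hr at 37 °C, then developed with ONE-Glo.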
TDP1 cell noCPT: qHTS for Inhibitors of human tyrosyl-DNA phosphodiesterase 1 (TDP1): qHTS in cells in absence of CPT; DT40 Tdp1-/- hTDP1 cells, no CPT, ATP luminescence, 48 h; Potency, µM (highest dose often 46.2 µM), hits mostly inhibitors; 420,000 compounds, 15% hits; AID 686978, 2013; further: nearly all actives have a fitted effect of over 55% in size
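No-CPT arm: Tdp1-/-;hTDP1 DT40 cells (400/well) plus compounds, incubated ≥48 hr at 37 °C. Readout CellTiter-Glo luminescence.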
12-LOX inh: blocks human arachidonate 12S-lipoxygenase; purified 12hLO, xylenol orange hydroperoxide absorbance; P18054; 580,000 compounds, 1.1% hits; Potency, µM (series often up to 108 µM), actives largely listed as inhibitors
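Purified human 12hLO (150 nM final) in 25 mM Hepes, 0.01% Triton X-100, pH 7.0 was preincubated 15 min at room temperature with compound. Then 40 uM arachidonic acid was added, 30 min. Hydroperoxide was read by Fe-XO absorbance ratio 573/405 nm.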
DT40 TDP1 CPT: growth inhibition of DT40 Tdp1-/-;hTDP1 cells with camptothecin (screen for TDP1 inhibitors). Potency, µM (series often up to 46.2 µM), hits mostly inhibitors. AID 686979. 420,000 compounds, 12% hits. chicken DT40 Tdp1-/-;hTDP1 cells + 20 nM CPT, ATP luminescence, 48 h; further: nearly all actives have a fitted effect of over 55% in size
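Cell growth measured by CellTiter-Glo luminescence after a minimum 48 h, 37 C compound exposure with 20 nM CPT in Tdp1-knockout DT40 cells stably expressing hTDP1, seeded 400/well; qHTS titration format.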
Gal4-VP16 FLuc: counter-screen for ROR gamma inhibitors: Gal4-VP16 reporter; AID 2546; Drosophila S2 Gal4-VP16 UAS-luciferase, luminescence, 20 h; 310,000 compounds, 3.5% hits; Potency, µM (titrated, usually from 53.6 µM), most hits filed as inhibitors;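 further: Gal4-VP16 expression switched on by copper sulfate through the metallothionein promoter; nearly all actives have a fitted effect of over 50% in size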
A number is an active result. Rows were chosen to be rich in hits. Some 15% of all compounds tested hit in one or more screens of this group. The call rests on the fitted dose curve; in most records, active means well fitted curve in the direction sought with a large enough effect; inconclusive means small, poorly fitted or top-dose-only effect, or another doubt; inactive means no such curve, though single readings can be large; an effect the other way counts as inactive or inconclusive.

What do the screens show for `O=S(=O)(Nc1cccc(-c2cn3cccnc3n2)c1)c1ccc(-c2ccccc2)cc1`?
RORgamma inh: inconclusive; ELG1 DNA repair: inconclusive; TDP1 cell noCPT: 15µM; 12-LOX inh: inactive; DT40 TDP1 CPT: inconclusive; Gal4-VP16 FLuc: inconclusive

Results for O=C(OCc1cn([C@H]2CN(CC3CCCCC3)[C@@H](c3ccc(Cl)cc3)C[C@@H]2O)nn1)c1ccccc1 ?
TDP1 cell noCPT: 16.4µM; 12-LOX inh: inactive; DT40 TDP1 CPT: inconclusive

Results for Cc1ccc(-c2nc3cc(C)ccc3o2)cc1 ?
RORgamma inh: 11µM; ELG1 DNA repair: inconclusive; TDP1 cell noCPT: inactive; 12-LOX inh: inactive; DT40 TDP1 CPT: inactive; Gal4-VP16 FLuc: 14µM

Results for O=C(Nc1ccc(-c2ccc3nncn3n2)cc1)C1CCCC1 ?
RORgamma inh: inactive; ELG1 DNA repair: inconclusive; TDP1 cell noCPT: inconclusive; 12-LOX inh: inactive; DT40 TDP1 CPT: inconclusive; Gal4-VP16 FLuc: inactive

What do the screens show for `Cc1nn(C)c(C)c1NC(=O)C(C)OC(=O)c1ccc2c(c1)NC(=O)CS2` (stereo not given)?
12-LOX inh: inactive

Results for COc1cc(OC)cc(C(=O)Oc2cccc3cccnc23)c1 ?
12-LOX inh: inactive

How did CC(C)Oc1ccc(F)cc1-c1cc(C(=O)NC2CCCCC2)[nH]n1 do in these assays?
TDP1 cell noCPT: 14.6µM; 12-LOX inh: inactive; DT40 TDP1 CPT: inconclusive

How did COc1ccc(-c2nc3ccccc3c(=O)n2-c2c(C)n(C)n(-c3ccccc3)c2=O)cc1 do in these assays?
RORgamma inh: inactive; ELG1 DNA repair: inconclusive; TDP1 cell noCPT: inactive; 12-LOX inh: inconclusive; DT40 TDP1 CPT: inactive; Gal4-VP16 FLuc: inactive

How did CCOc1ccc2nc(N3CCN(C(=O)CS(=O)(=O)c4ccc(F)cc4)CC3)sc2c1 do in these assays?
TDP1 cell noCPT: 16.4µM; 12-LOX inh: inconclusive; DT40 TDP1 CPT: 14.6µM

What do the screens show for `CC(C)(C)C(c1nc2ccccc2[nH]1)n1c(-c2cccc(S(C)(=O)=O)c2)nc2ccccc21` (stereo not given)?
TDP1 cell noCPT: 13µM; 12-LOX inh: inactive; DT40 TDP1 CPT: 10µM

Results for O=C(CSC1=NCCN1)Nc1cccc(C(F)(F)F)c1 ?
RORgamma inh: inactive; ELG1 DNA repair: inactive; TDP1 cell noCPT: inconclusive; 12-LOX inh: inactive; DT40 TDP1 CPT: 21µM; Gal4-VP16 FLuc: inactive

Results for Cc1c(C)n(CCN(C)C)c2ncn3nc(COc4ccc(Cl)cc4)nc3c12 ?
12-LOX inh: inactive

How did Oc1c(C(c2ccccc2)N2CCc3ccccc3C2)sc2ncnn12 (stereo not given) do in these assays?
RORgamma inh: inactive; ELG1 DNA repair: inactive; TDP1 cell noCPT: inconclusive; 12-LOX inh: inactive; DT40 TDP1 CPT: inconclusive; Gal4-VP16 FLuc: inactive

What do the screens show for `CCOC(=O)c1nc(Nc2ccc(C)cc2)c2ccccc2n1`?
RORgamma inh: inconclusive; ELG1 DNA repair: inconclusive; TDP1 cell noCPT: 13µM; 12-LOX inh: inactive; DT40 TDP1 CPT: 20.6µM; Gal4-VP16 FLuc: inactive

What do the screens show for `CCc1ccc(NC(=O)Cn2c(=O)n(-c3ccc(OC)cc3)c(=O)c3ccc(C(=O)NCc4ccc(C)cc4)cc32)cc1`?
TDP1 cell noCPT: 7.31µM; 12-LOX inh: inconclusive; DT40 TDP1 CPT: 10.3µM

How did Cc1ccccc1-n1ncc2c1CC(C)(C)CC2NC(=O)c1ccncc1 (stereo not given) do in these assays?
RORgamma inh: inactive; ELG1 DNA repair: inactive; TDP1 cell noCPT: inactive; 12-LOX inh: inactive; DT40 TDP1 CPT: inactive; Gal4-VP16 FLuc: inactive

What do the screens show for `CCOc1ccc(C(=O)NC(=S)Nc2ccccc2N2CCOCC2)cc1Br`?
RORgamma inh: 3.2µM; ELG1 DNA repair: inconclusive; TDP1 cell noCPT: 16µM; 12-LOX inh: 25µM; DT40 TDP1 CPT: inconclusive; Gal4-VP16 FLuc: 4.5µM

How did C=C(C)CNC(=S)N/N=C/c1ccsc1 do in these assays?
12-LOX inh: inactive

Results for N#Cc1ccc(N2CCC(C(=O)NCCc3cccs3)CC2)nc1 ?
12-LOX inh: inactive

Results for COCCCNC(=S)NNC(=O)c1ccoc1C ?
RORgamma inh: inconclusive; ELG1 DNA repair: inactive; TDP1 cell noCPT: inactive; 12-LOX inh: inactive; DT40 TDP1 CPT: inactive; Gal4-VP16 FLuc: inconclusive

Results for c1ccc(-c2csc3ncnc(-n4cnc5ccccc54)c23)cc1 ?
RORgamma inh: inactive; ELG1 DNA repair: inactive; TDP1 cell noCPT: inconclusive; 12-LOX inh: inactive; DT40 TDP1 CPT: inconclusive; Gal4-VP16 FLuc: inactive

What do the screens show for `Cc1cccc(C(=O)N2CCCN(C)c3ccccc32)c1`?
12-LOX inh: inactive

What do the screens show for `CC(=O)N1CCN(c2ccc(NC(=O)c3ccc([N+](=O)[O-])o3)cc2Cl)CC1`?
RORgamma inh: inactive; ELG1 DNA repair: 18.3µM; TDP1 cell noCPT: 0.92µM; 12-LOX inh: inconclusive; DT40 TDP1 CPT: 0.411µM; Gal4-VP16 FLuc: inconclusive

How did COc1ccc(CCn2c(=S)[nH]c3ccc(N4CCOCC4)cc3c2=O)cc1OC do in these assays?
RORgamma inh: 13µM; ELG1 DNA repair: inactive; TDP1 cell noCPT: inconclusive; 12-LOX inh: inactive; DT40 TDP1 CPT: inactive; Gal4-VP16 FLuc: inconclusive

How did Fc1ccccc1N1CCN(C(c2ccnc3ccccc23)c2nnnn2-c2ccc3c(c2)OCCO3)CC1 (stereo not given) do in these assays?
TDP1 cell noCPT: 20.6µM; 12-LOX inh: inactive; DT40 TDP1 CPT: inconclusive

How did COCCN1CCCC(c2[nH]ccc2C(=O)N2CCSCC2)C1 (stereo not given) do in these assays?
12-LOX inh: inactive

What do the screens show for `COc1cc2ccccc2cc1C(=O)OCC(=O)Nc1ccc(Br)cc1`?
TDP1 cell noCPT: inconclusive; DT40 TDP1 CPT: 7.9µM

Results for CCOC(=O)c1cc(-c2ccc(OC)cc2F)nc2c1c(C)nn2CCC#N ?
RORgamma inh: inactive; ELG1 DNA repair: 11.6µM; TDP1 cell noCPT: inconclusive; 12-LOX inh: inactive; DT40 TDP1 CPT: inconclusive; Gal4-VP16 FLuc: inactive

Results for CCN1C(=O)c2ccccc2Sc2ccc(C(=O)NCCCN(CC(C)C)CC(C)C)cc21 ?
RORgamma inh: inactive; ELG1 DNA repair: inactive; TDP1 cell noCPT: 16µM; 12-LOX inh: inactive; DT40 TDP1 CPT: 15µM; Gal4-VP16 FLuc: inactive

What do the screens show for `COc1cccc(-c2csc(-c3nc(-c4ccc(C)cc4C)cs3)n2)c1`?
12-LOX inh: inactive

How did O=C(Nc1nccs1)c1cccc(NC(=O)c2ccco2)c1 do in these assays?
RORgamma inh: inconclusive; ELG1 DNA repair: 23µM; TDP1 cell noCPT: inconclusive; 12-LOX inh: inactive; DT40 TDP1 CPT: inactive; Gal4-VP16 FLuc: inactive

Results for C#CCN1CCC(CN(CC)CC)CC1 ?
12-LOX inh: inactive

What do the screens show for `CCS(=O)(=O)N1C[C@@H]2CN(Cc3ncc[nH]3)C[C@]2(C(=O)O)C1`?
12-LOX inh: inactive

How did Cc1nc(N2CCC(C(=O)NCCc3cccs3)CC2)cc(C(F)(F)F)n1 do in these assays?
12-LOX inh: inactive

Bioassay records as filed in PubChem BioAssay.
